Tg IFNy HTS – T. gondii growth inhibition with IFN-gamma, primary screen, cell-based; Toxoplasma gondii growth in IFN-gamma-treated host cells; hits give low values; activity change, negative = inhibition, % (test concentration not listed); 3.8% of 69,000 active; in the data active = activity change below about -70%, passing the limit was not always enough;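 note: host cells are HeLa cells infected with Toxoplasma gondii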
Of the large screens only hits and unclear results are named; the others gave an inactive call; ! = repeats disagree. The sample as a whole holds a higher share of hits than the screen did.

Cc1cccc(C(=O)N2CCCC3(CC(c4cnn(C)c4)CO3)C2)c1 (centres undefined)	none
CS(=O)(=O)N1C[C@H]2CNC[C@@]2(C(=O)NC2Cc3ccccc3C2)C1	none
CCOc1ccc(C2c3[nH]c4ccccc4c3CCN2C(=O)c2cccnc2)cc1 (centres undefined)	none
CCc1cc(=O)oc2cc3occ(-c4ccc(OC)c(F)c4)c3cc12	Tg IFNy HTS -78.3
COc1cccc(-c2nc3c(s2)CN(C(=O)Nc2ccc(OC)c(OC)c2)CC3)c1	none
Cn1cc(N2CCC3(CCN(Cc4ccc(F)cc4)CC3)C2=O)cn1	none
NC(=O)N1CCO[C@]2(CCC[C@H]2COc2cccnc2)C1	none
CCn1c(=O)/c(=C2/Sc3ccc(OC)cc3N2C)s/c1=C1/C(=O)N(C)C(=S)N1C	Tg IFNy HTS -78
NC(=O)N1Cc2[nH]nc(COc3cccnc3)c2C1	none
COc1cccc(-c2ccc(C3[C@@H]4CN(C(=O)Nc5ccccc5F)C[C@H]3N4)cc2)c1 (some centres undefined)	Tg IFNy HTS -74!
C[C@]12CC[C@H](O)CC1=CCC1C2CC[C@]2(C)C(n3cnc4ccccc43)=CCC12 (some centres undefined)	none
Cc1ccc(-c2nnc(-c3nc(NCCCN4CCCC4=O)c4ccccc4n3)o2)cc1	none
COc1ccc(N(Cc2nc(-c3ccccc3)oc2C)S(=O)(=O)c2cccs2)cc1	none
Cc1nc(CN(C)C(=O)C(C)n2ccnc2C(C)C)cs1 (centres undefined)	none
c1ccc(-c2ncc(CN3CCC(OCc4cccnc4)CC3)cn2)nc1	none
COc1ccc(S(=O)(=O)N(C)C[C@H]2Oc3ccc(NC(=O)Nc4ccc(C(F)(F)F)cc4)cc3C(=O)N([C@H](C)CO)C[C@@H]2C)cc1	none
CN(Cc1ccc(-n2cccn2)cc1)Cc1ccc(CO)o1	none
CN(C)CCCN1c2ccccc2Sc2ccccc21	none
CN(C)C(=O)C1CC2CN(C(=O)Nc3ccccc3Cl)CC1O2 (centres undefined)	none
Cc1ccc(CNc2nc(-c3nnc(-c4ccccc4)o3)nc3ccccc23)o1	none
Cc1ccc(-c2coc(-c3ccc(NC(=O)Nc4ccccc4F)cc3)n2)cc1	none
COc1ccc(NC(=O)c2cncc(NS(=O)(=O)c3ccc(Br)cc3)c2)cc1	none
O=C(NC1CCC(n2cnnc2)CC1)c1ccccc1-n1cncn1 (centres undefined)	none
c1cn(Cc2ccc(-n3cncn3)cc2)c(-c2ccc3nonc3c2)n1	none
Cc1cc(-c2ccc(-c3ccn[nH]3)cc2)cnc1-n1cnnc1	Tg IFNy HTS -77.2
COCCNC(=O)c1nc(-c2cccc(F)c2)n2c1CCCCC2	none
CCCCNc1nc(-c2nnc(-c3ccccc3)o2)nc2ccccc12	Tg IFNy HTS -89
Cc1ccc(CN2CCCC(OCc3cccnc3)C2)o1 (centres undefined)	none
COc1cc(C(=O)N2CCc3c([nH]c4ccccc34)C2c2ccc(Cl)cc2)cc(OC)c1OC (centres undefined)	none
Cc1cc(N2CCOCC2)nc2ccc(NC(=O)c3cc4ccccc4[nH]3)cc12	none
O=C(CCN1CCCCO1)N1CC(Oc2ccccc2F)C1	none
Cc1ccc2nc(SCC(=O)Nc3ccc(F)cc3)c(C)cc2c1	none
CCN1C(=O)CCC2C1CCN2C(=O)c1ccc2[nH]ccc2c1 (centres undefined)	none
CN(C)c1ncc2c(n1)[C@H]1CN(Cc3ccccc3F)C[C@@H]1S(=O)(=O)C2	Tg IFNy HTS -102.7
C[C@@H]1CN(Cc2ccccn2)CC[C@]12CCC(C(=O)NCC1CC1)O2 (some centres undefined)	none
CN(C)CCC=C1c2ccccc2CCc2ccccc21	Tg IFNy HTS -74.8!
CCOC(=O)c1c(NC(=O)C2CC(=O)OC23CCCCC3)sc2c1CC(C)(C)OC2 (centres undefined)	Tg IFNy HTS -96
C=CCN1C[C@H]2CN(Cc3ccccn3)CCC[C@@]2(C(=O)OCC)C1	none
CN(C)CC1(O)CCN(C(=O)c2ccnc(-n3cnnc3)c2)C1 (centres undefined)	none
Cc1oc(-c2ccc(OC(C)C)cc2)nc1Cn1nnc(C(=O)Nc2ccc(F)cc2F)c1C	Tg IFNy HTS -110
Cc1cc(C(=O)Nc2cccc(NC(=O)Cc3ccccc3)c2)n[nH]1	Tg IFNy HTS -75
CC(C)NC(=O)CSc1nnc(N)s1	none
N#Cc1c2c(c(Nc3ccc(Br)cc3)n3c1nc1ccccc13)CCC2	none
COc1ccc2c(c1)NC1(CCN(S(=O)(=O)c3cc(Cl)ccc3OC)CC1)c1cccn1-2	none
C/C=C/c1ccc(C2[C@@H]3CN(C(=O)Nc4ccc(C(F)(F)F)cc4)C[C@H]2N3)cc1 (some centres undefined)	Tg IFNy HTS -79!
Cc1ccc(NC(=O)CN2C(=O)CCc3cc(S(=O)(=O)N4CCC(C)CC4)ccc32)cc1	none
CCN(CC)Cc1cn2c(n1)CN(S(=O)(=O)c1ccccc1)CC2	none
Cc1ccc(S(=O)(=O)Nc2ccc3c(c2)C(=O)N([C@H](C)CO)C[C@@H](C)[C@@H](CN(C)S(=O)(=O)c2cccs2)OCCCC[C@H](C)O3)cc1	Tg IFNy HTS -117
C=CCNc1c(C(=O)OC)c(=O)[nH]c2ccc(F)cc12	none
Cc1ccc(NC(=O)CN2C(=O)CCc3cc(S(=O)(=O)N4CCCC4)ccc32)cc1C	none
O=C(Oc1cccc2cccnc12)c1ccccc1	none
CCN1c2cc(C)ccc2-n2cccc2C12CCN(C(=O)c1ccccc1OC)CC2	none
O=C(Nc1ccccc1)N1CC2CN(Cc3cccc(Cl)c3)C2C1 (centres undefined)	none
COc1cc(N2CC[C@]3(CCC[C@H](CNS(C)(=O)=O)O3)C2)ncn1	none
COCC1CCC2(CCN(C(=O)c3cccs3)CC2)N1CC1CC1 (centres undefined)	none
CCN1CCc2nc(N3CCOCC3)nc(N(C)C)c2C1	none
O=C(O)c1ccc2nc(-c3ccccn3)[nH]c2c1	none
O=C(c1ccc(/C=C/c2n[nH]c3ccccc23)cc1)N1CCNCC1	none
Cc1ccc(-c2nc(CCNC(=O)C(=O)Nc3cccc(F)c3)cs2)cc1	none
CCN(CCCNC(=O)CCC1Nc2c3ccccc3nc(=S)n2C1=O)c1cccc(C)c1 (centres undefined)	none
O=C(O)CN1C[C@H]2CN(c3ccccc3)C(=O)[C@@H]2C1	none
O=C(Nc1cnc2n1CCCC2)C1CC12CCC2 (centres undefined)	none
Cc1cccc(-c2[nH]c(C(C)(C)C)nc2-c2ccc3c(c2)OCO3)n1	Tg IFNy HTS -83
COc1ccc(-c2nccc(C(F)(F)F)n2)cn1	none
CC(C)CN1C(=O)C2(CC2C(=O)N2CCN(C)CC2)c2ccccc21 (centres undefined)	none
Cc1ccc(C(=O)Nc2ccc(CN3CCN(C)CC3)c(C(F)(F)F)c2)cc1C#Cc1cnc2cccnn12	Tg IFNy HTS -79
O=C1COc2ccc(C(O)C3CCN(C(=O)c4nsc(Cl)c4Cl)CC3)cc2N1 (centres undefined)	none
O=C(O)CSc1nnc(Cc2ccccc2F)n1-c1ccccc1Cl	none
COc1ccc(C(=O)NCCc2sc(-c3ccccc3)nc2C)cc1OC	none
O=C(c1cccs1)N1CCOCC2(C1)CN(c1cccnc1)C(=O)CO2 (centres undefined)	none
COc1ccc(-c2nc(CN3C(=O)C(O)(c4cccc(C)c4)c4ccccc43)c(C)o2)cc1 (centres undefined)	none
O=C(c1cccc(F)c1)N1CCc2c([nH]c3ccccc23)C1c1ccc(Cl)cc1 (centres undefined)	none
CCCCCOc1ccc(C(=O)c2ccccc2)cc1	none
CC(C)Cc1nc(CN(C)Cc2ncc[nH]2)no1	none
